Inconclusive results are not listed. Where a call stands in place of a potency, no number is given. Calls of active or inactive are those of the source. Calls follow the shape of the full dose curve.
Each molecule was assayed against Acetylcholinesterase (Homo sapiens) (UniProt P22303) (assay: Acetylcholinesterase (AChE) small molecule antagonists: colormetric cell-based qHTS assay (AID 1347395; also: nearly all actives have a fitted effect of over 30% in size)). Settings: SH-SY5Y cells AChE activity, colorimetric (Ellman); series mostly up to 115 µM.
Acetylcholinesterase (Homo sapiens), sequence (P22303 whole entry, looked up): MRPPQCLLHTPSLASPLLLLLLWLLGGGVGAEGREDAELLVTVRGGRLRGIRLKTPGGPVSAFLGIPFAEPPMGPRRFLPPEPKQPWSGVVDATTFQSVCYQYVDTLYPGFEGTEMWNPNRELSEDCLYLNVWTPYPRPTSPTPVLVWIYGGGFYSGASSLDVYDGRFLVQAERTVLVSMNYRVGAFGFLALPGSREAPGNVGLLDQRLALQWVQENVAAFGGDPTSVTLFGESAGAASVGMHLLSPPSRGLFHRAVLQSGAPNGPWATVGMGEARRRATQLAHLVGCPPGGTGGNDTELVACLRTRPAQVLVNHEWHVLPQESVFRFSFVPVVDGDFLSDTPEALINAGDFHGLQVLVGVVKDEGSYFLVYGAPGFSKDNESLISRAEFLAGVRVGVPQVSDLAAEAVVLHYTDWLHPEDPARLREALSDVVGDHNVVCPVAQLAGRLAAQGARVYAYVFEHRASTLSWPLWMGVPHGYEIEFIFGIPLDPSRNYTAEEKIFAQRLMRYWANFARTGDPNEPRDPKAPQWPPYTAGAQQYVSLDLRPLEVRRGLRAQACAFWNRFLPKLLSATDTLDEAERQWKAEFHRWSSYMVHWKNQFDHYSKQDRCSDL
Method in brief: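 Homogeneous whole-cell format. SH-SY5Y cells seeded overnight, dosed with compound (30 min, 37 C, 5% CO2), then given DTNB/acetylthiocholine cocktail for 90 min at 37 C; colorimetric signal.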
With `C=CCc1cc(S(=O)(=O)c2ccc(O)c(CC=C)c2)ccc1O` the Potency was “inactive”.
For `CCOC(=O)c1ccc(NC(=O)CN2CCCCC2)cc1`, the Potency was 30.9 µM (active).
For `CN(C[C@@H](CC[N+]12CCC(C3CCCCC3)(CC1)CC2)c1ccc(Cl)c(Cl)c1)C(=O)c1cc(C(F)(F)F)cc(C(F)(F)F)c1`, the outcome was “inactive”.
In the case of `CCO[Si](C)(OCC)OCC`, the Potency is reported as “inactive”.
`COc1cc(Cl)ccc1Oc1ccc(Cl)cc1Cl` was tested, and the Potency was “inactive”.
In the case of `CCOC(=N)CC(=O)OCC`, the Potency is reported as “inactive”.
With `CCc1c(Br)c(Br)c(Br)c(Br)c1Br` the Potency was “inactive”.
`CC/C(=C(/c1ccc(O)cc1)c1ccc(OCCN(C)C)cc1)c1ccccc1` was tested, and the Potency was 41.7 µM (active).
In the case of `CCCC(=O)OC[C@@H](OC(=O)CCC)[C@@H](OC(=O)CCC)[C@H](Cn1c2nc(=O)[nH]c(=O)c-2nc2cc(C)c(C)cc21)OC(=O)CCC`, the Potency is reported as “inactive”.
`NC(=O)C1(N2CCCCC2)CCN(CCCN2c3ccccc3CCc3ccc(Cl)cc32)CC1` was tested, and the Potency was “inactive”.
With `O=C(CS(=O)Cc1ccco1)NC/C=C\COc1cc(CN2CCCCC2)ccn1` (stereo not drawn) the Potency was 38.9 µM (active).
In the case of `O=C(O)c1c2ccccc2cc2ccccc12`, the Potency is reported as “inactive”.
With `COc1cc(C(=O)NC2CCN(C)CC2)ccc1Nc1ncc2c(n1)N(C1CCCC1)CC(F)(F)C(=O)N2C` the Potency was 32.6 µM (active).
For `CCCCC/C=C\C/C=C\CCCCCCCC(=O)NC(C)c1ccccc1` (stereo not drawn), the Potency was “inactive”.
With `CCCCCCCCCCCCOCCOS(=O)(=O)O` the Potency was “inactive”.
In the case of `CC(C)(C)c1ccccc1`, the Potency is reported as “inactive”.
For `CC[N+](CC)(CC)Cc1ccccc1`, the Potency was “inactive”.
For `Cc1nc2ccccn2c(=O)c1CCN1CCC(C(=O)c2ccc(F)cc2)CC1`, the Potency was 24.5 µM (active).

From PubChem BioAssay (Tox21)
Potency is read from the fitted curve at half-maximal effect.
